Assay results: the supplement of paper PMC11732987, “Enantioselective OTUD7B fragment discovery through chemoproteomics screening and high-throughput optimisation” (Communications Chemistry, 2025)

Tests used:
Assay in all cases: log2 ratio of Biotin-Ahx-Ub-VS probe labelling (compound/DMSO); higher = less target engagement, active = hit call of the paper (q ≤ 0.05, log2 ratio ≤ -1)
Details in all cases: treatment time: 3 h
[1] = compound: CCC1N(CCc2sccc12)C(=O)CCl
Summary of the method: (§1)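 Compound at 50 or 200 µM, or DMSO, was applied for 3 h in triplicate to HEK293T lysate (495 µg per sample, Tris/CHAPS/IGEPAL buffer with protease inhibitors), after which Biotin-Ahx-Ub-VS was added at 0.5 µM final for 1 h. The labelled DUBs were pulled down with NeutrAvidin, digested with LysC and trypsin, and run by diaPASEF LC-MS/MS. Ratios are averaged base-two logs of compound over DMSO from median-normalised label-free quantities by unpaired t-test, counting only proteins with at least 2 unique peptides.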

[2] = compound: CN1c2ccccc2C(CS1(=O)=O)NC(=O)CCl
Summary of the method: as §1

[3] = compound: Cl.ClCC(=O)N1CCc2ncncc2C1
Summary of the method: as §1

[4] = compound: Cl.Cn1ncc2C(CCCc12)NC(=O)CCl
Summary of the method: as §1

[5] = compound: ClCC(=O)NC1CCOc2ccccc12
Summary of the method: as §1

[6] = compound: ClCC(=O)NC1CCCc2ccccc12
Summary of the method: (§2)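 Spectronaut label-free, global-median-normalised protein quantities underlie these values, which are average ratios of compound to vehicle from an unpaired t-test. They are reported as log2 and include only proteins identified by two or more unique peptides. Samples of HEK293T lysate (495 µg) were treated in triplicate with a compound concentration series or vehicle for 3 h, then labelled with Biotin-Ahx-Ub-VS at 0.5 µM final for 1 h before NeutrAvidin enrichment, LysC and trypsin digestion, and diaPASEF LC-MS/MS.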

[7] = compound: ClCC(=O)N[C@@H]1CCCc2ccccc12
Summary of the method: as §2

[8] = compound: ClCC(=O)N[C@H]1CCCc2ccccc12
Summary of the method: as §2

[9] = compound: CCC1N(CCc2cc(OC)c(Cl)cc12)C(=O)CCl
Summary of the method: as §1

[10] = compound: CCCC1N(CCc2cc(OC)c(OC)cc12)C(=O)CCl
Summary of the method: as §1

[11] = compound: CN(Cc1cccc(Br)c1)C(=O)CCl
Summary of the method: as §1

[12] = compound: CN(Cc1cccc(OCc2ccccc2C)c1)C(=O)CCl
Summary of the method: as §1

[13] = compound: CN(Cc1ccccc1)C(=O)CCl
Summary of the method: as §1

[14] = compound: COc1ccc(CN(C)C(=O)CCl)cc1
Summary of the method: as §1

[15] = compound: COc1cccc(CN(CCCc2ccccc2)C(=O)CCl)c1
Summary of the method: as §1

[16] = compound: ClCC(=O)N1CCc2cc(Cl)c(Cl)cc2C1
Summary of the method: as §1

[17] = compound: ClCC(=O)N1CCc2nc(ncc2C1)-c1ccccc1
Summary of the method: as §1

[18] = compound: ClCC(=O)N1CCc2nocc2C1
Summary of the method: as §1

[19] = compound: ClCC(=O)N1CCc2scc(Br)c2C1
Summary of the method: as §1

[20] = compound: ClCC(=O)NC(C1CCCC1)c1cccs1
Summary of the method: as §1

Measured: log2 ratio of Biotin-Ahx-Ub-VS probe labelling

UniProt P51784
UniProt P51784, sequence (P51784 whole entry): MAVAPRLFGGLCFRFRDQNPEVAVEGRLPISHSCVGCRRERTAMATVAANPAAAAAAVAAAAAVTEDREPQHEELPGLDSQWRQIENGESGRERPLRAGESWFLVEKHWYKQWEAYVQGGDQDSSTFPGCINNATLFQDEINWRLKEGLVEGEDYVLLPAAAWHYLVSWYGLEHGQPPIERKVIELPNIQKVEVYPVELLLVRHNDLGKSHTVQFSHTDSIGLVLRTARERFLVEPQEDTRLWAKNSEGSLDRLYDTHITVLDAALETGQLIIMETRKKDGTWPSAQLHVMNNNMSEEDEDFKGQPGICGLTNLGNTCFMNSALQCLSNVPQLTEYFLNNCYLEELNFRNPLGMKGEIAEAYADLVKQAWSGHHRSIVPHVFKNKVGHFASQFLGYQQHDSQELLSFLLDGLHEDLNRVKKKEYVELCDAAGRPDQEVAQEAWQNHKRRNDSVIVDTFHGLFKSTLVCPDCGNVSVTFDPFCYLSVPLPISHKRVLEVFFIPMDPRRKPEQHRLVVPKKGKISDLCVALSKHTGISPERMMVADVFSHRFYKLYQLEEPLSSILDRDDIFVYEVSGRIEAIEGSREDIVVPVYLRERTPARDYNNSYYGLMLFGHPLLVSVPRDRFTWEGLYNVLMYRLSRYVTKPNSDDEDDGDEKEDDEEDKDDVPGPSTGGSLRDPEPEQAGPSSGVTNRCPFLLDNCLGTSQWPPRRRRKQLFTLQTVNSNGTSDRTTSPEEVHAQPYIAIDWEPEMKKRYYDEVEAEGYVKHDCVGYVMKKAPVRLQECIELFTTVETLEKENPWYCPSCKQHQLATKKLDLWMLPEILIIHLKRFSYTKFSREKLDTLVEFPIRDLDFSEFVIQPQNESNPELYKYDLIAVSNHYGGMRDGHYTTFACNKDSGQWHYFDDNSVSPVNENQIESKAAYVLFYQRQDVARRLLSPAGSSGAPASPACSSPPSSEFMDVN
inactive: [1]; compound concentration: 50uM 0.031 | [1]; compound concentration: 200uM -0.194 | [2]; compound concentration: 50uM -0.0381 | [2]; compound concentration: 200uM -0.118 | [3]; compound concentration: 50uM 0.0396 | [3]; compound concentration: 200uM -0.389 | [4]; compound concentration: 50uM 0.218 | [4]; compound concentration: 200uM 0.132 | [5]; compound concentration: 50uM 0.157 | [5]; compound concentration: 200uM -0.115 | [6]; compound concentration: 0.78uM -0.0264 | [6]; compound concentration: 1.56uM -0.0198 | [6]; compound concentration: 3.13uM -0.0986 | [6]; compound concentration: 6.25uM 0.0318 | [6]; compound concentration: 12.5uM -0.0982 | [6]; compound concentration: 25uM -0.201 | [6]; compound concentration: 50uM 0.0391 | [6]; compound concentration: 100uM -0.0818 | [6]; compound concentration: 200uM -0.0885 | [7]; compound concentration: 0.78uM -0.219 | [7]; compound concentration: 1.56uM -0.052 | [7]; compound concentration: 3.13uM -0.00301 | [7]; compound concentration: 6.25uM -0.0872 | [7]; compound concentration: 12.5uM -0.0816 | [7]; compound concentration: 25uM 0.00546 | [7]; compound concentration: 50uM -0.0574 | [7]; compound concentration: 100uM -0.00104 | [7]; compound concentration: 200uM -0.228 | [8]; compound concentration: 0.78uM -0.0931 | [8]; compound concentration: 1.56uM -0.0394 | [8]; compound concentration: 3.13uM -0.0291 | [8]; compound concentration: 6.25uM 0.0533 | [8]; compound concentration: 12.5uM -0.077 | [8]; compound concentration: 25uM -0.127 | [8]; compound concentration: 50uM -0.0252 | [8]; compound concentration: 100uM -0.0157 | [8]; compound concentration: 200uM -0.158 | [9]; compound concentration: 50uM -0.0453 | [9]; compound concentration: 200uM -0.739 | [10]; compound concentration: 50uM -0.482 | [11]; compound concentration: 50uM 0.019 | [11]; compound concentration: 200uM -0.0885 | [12]; compound concentration: 50uM -0.394 | [12]; compound concentration: 200uM -0.417 | [13]; compound concentration: 50uM -0.135 | [13]; compound concentration: 200uM -0.305 | [14]; compound concentration: 50uM -0.149 | [14]; compound concentration: 200uM -0.291 | [15]; compound concentration: 50uM -0.0998 | [15]; compound concentration: 200uM -0.339 | [16]; compound concentration: 50uM 0.125 | [16]; compound concentration: 200uM -0.807 | [17]; compound concentration: 50uM 0.0941 | [17]; compound concentration: 200uM -0.284 | [18]; compound concentration: 50uM -0.0884 | [18]; compound concentration: 200uM -0.403 | [19]; compound concentration: 50uM -0.0183 | [19]; compound concentration: 200uM -0.573 | [20]; compound concentration: 50uM 0.0513 | [20]; compound concentration: 200uM -0.0659
active: [10]; compound concentration: 200uM -1.44
